# Laboratory results published in PubChem BioAssay.
# Where “and” joins values, the source holds several entries; their conditions need not be identical. Identical values can stand only once. Calls of active or inactive are those of the source.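 The calls were made as follows, unless noted: active = compounds whose cell count with miR-34 switched on is under 0.7 times the count with it off; inactive = the rest.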
# Key:
# [1] = sensitizers of A549 cells to miR-34 induction, primary screen, imaging, A549 dox-inducible miR-34, nuclei and caspase counts (AID 1347080); settings: A549 miR-34 inducible, Hoechst nuclei count, 48 h
# [2] = survival rescue of mitochondrial mutant cells in low glucose, primary screen, MELAS cybrids, Rieske KO mouse fibroblasts, CellTiter-Glo (AID 1508586;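 active = mean z-score across replicates of 1.96 or higher in either the MELAS or the Rieske mutant cell line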;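 also: z relative to plate mean and SD of compound and empty wells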)
# [3] = viability rescue of complex I mutant cybrids, primary screen, cell-based, galactose medium, ATP luminescence (AID 1645843;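 active = z-score of at least 1.8 in each of two replicates, scored against plate mean and spread of sample wells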;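 also: positive z means more ATP and so rescue of galactose-driven cybrid death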); settings: complex I mutant cybrid cells, 72 h, stronger effect = higher value
# [4] = hESC survival regulators, cell-based (AID 493140; call rule not given here;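 also: cells exposed to compounds for four days before counting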); settings: human embryonic stem cell survival screen; stronger effect = higher value
# [5] = liver-stage malaria parasite growth inhibition, primary screen, cell-based, HepG2, luciferase luminescence, HepG2 viability (AID 624349; in the data active = parasite load remaining mostly below about 12%, no sharp cut-off; inactive = mostly above about 10%;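 also: 100% = mean of DMSO negative control wells on the same plate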); settings: P. berghei liver stage in HepG2, luciferase luminescence, concentration not given here; parasite load remaining: stronger effect = lower value; viability: measured here: HepG2 viability without parasites
# [6] = biological target: NAD(+) hydrolase SARM1 (Homo sapiens) (UniProt Q6SZW1); assay: SARM1 TIR NADase inhibitors, cell lysate, NAD-Glo luminescence (AID 1508614;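 active = compound whose remaining NAD level is above about 45 nM, limit read from the data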;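 also: higher remaining NAD means stronger inhibition of SARM1 NADase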); settings: SAM-TIR HEK293T lysate NADase, at 1 µM, stronger effect = higher value
# Sequence of NAD(+) hydrolase SARM1 (Homo sapiens) (Q6SZW1 whole entry, looked up): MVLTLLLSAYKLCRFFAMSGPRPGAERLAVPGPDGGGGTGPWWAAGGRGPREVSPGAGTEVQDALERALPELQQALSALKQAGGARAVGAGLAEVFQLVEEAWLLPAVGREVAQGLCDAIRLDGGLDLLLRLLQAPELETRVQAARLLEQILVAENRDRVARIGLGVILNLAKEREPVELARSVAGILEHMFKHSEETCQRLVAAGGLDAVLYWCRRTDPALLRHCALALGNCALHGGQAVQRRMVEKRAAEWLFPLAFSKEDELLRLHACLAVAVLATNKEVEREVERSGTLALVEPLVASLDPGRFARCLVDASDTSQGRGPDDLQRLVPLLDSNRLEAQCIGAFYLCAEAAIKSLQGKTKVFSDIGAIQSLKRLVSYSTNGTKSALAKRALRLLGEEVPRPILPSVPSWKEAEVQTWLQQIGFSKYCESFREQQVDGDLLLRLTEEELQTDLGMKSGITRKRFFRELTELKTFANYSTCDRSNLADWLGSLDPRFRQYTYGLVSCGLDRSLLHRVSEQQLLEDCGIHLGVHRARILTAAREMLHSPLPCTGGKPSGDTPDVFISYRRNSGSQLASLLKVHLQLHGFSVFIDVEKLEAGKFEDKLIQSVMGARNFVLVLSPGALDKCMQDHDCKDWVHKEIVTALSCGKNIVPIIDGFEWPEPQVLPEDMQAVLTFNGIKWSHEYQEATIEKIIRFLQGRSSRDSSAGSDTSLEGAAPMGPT
# [7] = stronger effect = lower value, cell number ratio, induced over uninduced
# [8] = measured here: relative caspase fold change +Dox/-Dox
# [9] = measured here: total cells with miR-34 induction, stronger effect = lower value
# [10] = measured here: total cells without miR-34 induction
# [11] = MELAS cybrid survival, CellTiter-Glo 48 h, stronger effect = higher value
# [12] = Rieske KO mouse fibroblast survival, CellTiter-Glo 72 h
Structure (SMILES),"fold change [1, 7]","fold change [1, 8]","cell count [1, 9]","cell count [1, 10]","z-score [2, 11]","z-score [2, 12]",z-score [3],survival [4],parasite load remaining [5],viability [5],remaining NAD [6]
CN(C)CCc1c[nH]c2ccc(CC3COC(=O)N3)cc12 (configuration not stated),0.908 (inactive) and 0.936 (inactive),1.13 and 0.401,9680 and 7960,10700 and 8510,-0.0653 (inactive),0.00529,0.625 (inactive),–,–,–,–
COc1ccc(-c2ncnc3sc(C)c(C)c23)c2cccnc12,0.949 (inactive),0.85,7370,7760,0.0989 (inactive),-0.295,-0.525 (inactive),–,–,–,–
COc1cc(N2CCN(Cc3ccccc3F)C(=O)C2)ncn1,0.848 (inactive),1.97,6780,7990,-0.24 (inactive),-0.349,-0.475 (inactive),–,–,–,–
Oc1ccc(C=Cc2cc(O)cc(O)c2)cc1,2.61 (inactive) and 0.913 (inactive),1.12 and 0.945,6320 and 7520,2420 and 8230,-0.411 (inactive),0.338,1.1 (inactive),–,–,–,–
COc1ccc(C(=O)Nc2c(Cl)cncc2Cl)cc1OC1CCCC1,0.898 (inactive),0.397,7850,8740,0.807 (inactive),0.781,0.215 (inactive),–,–,–,–
Cc1ccc(C(=O)N2CCC(Cc3ccccc3)CC2)cc1,0.922 (inactive),1.12,7870,8540,-0.903 (inactive),0.658,-0.71 (inactive),–,–,–,–
CCOC(=O)O[C@]1(C(=O)COC(=O)CC)CC[C@H]2[C@@H]3CCC4=CC(=O)C=C[C@]4(C)[C@H]3[C@@H](O)C[C@@]21C,0.839 (inactive),0.816,5980,7130,-0.565 (inactive),0.21,–,5.17 (inactive),80.7% (inactive),80.3%,10 nM (inactive)
